{"source": "PubChem BioAssay (NCI)", "key": {"[1]": {"test": "NCI Yeast Anticancer Drug Screen. Data for the rad52 strain (AID 147);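 note: 0% = growth of vehicle-treated control cultures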", "conditions": "S. cerevisiae rad52 mutant growth inhibition, stronger effect = higher value", "procedure,_shortened": "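Measured: yeast growth inhibition. System: strain with a defined DNA damage repair alteration. Reference: vehicle-treated control cultures.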"}, "[2]": {"test": "NCI Yeast Anticancer Drug Screen. Data for the wt1 strain (AID 149);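 note: 0% = growth of vehicle-treated wt1 cultures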", "conditions": "S. cerevisiae wt1 strain (SPY 50644) growth inhibition, stronger effect = higher value", "procedure,_shortened": "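wt1 yeast, compound-treated; % growth inhibition vs vehicle control.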"}, "[3]": {"test": "NCI Yeast Anticancer Drug Screen. Data for the rad50EPP+ strain (AID 151);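 note: 0% = growth of vehicle-treated control cultures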", "conditions": "S. cerevisiae rad50 mutant strain, stronger effect = higher value", "procedure,_shortened": "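One strain with a rad50 alteration (rad50EPP+) was compound-treated, its growth then compared to that of vehicle controls.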"}, "[4]": {"test": "NCI Yeast Anticancer Drug Screen. Data for the rad50 strain (AID 155);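 note: 0% = growth of vehicle-only cultures of the same strain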", "conditions": "S. cerevisiae rad50 strain growth inhibition, stronger effect = higher value", "procedure,_shortened": "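Genetically altered yeast (DNA repair pathway); compound treatment; growth inhibition vs vehicle ctrl.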"}, "[5]": {"test": "NCI Yeast Anticancer Drug Screen. Data for the mec2-1 strain (AID 157)", "conditions": "S. cerevisiae mec2-1 strain, stronger effect = higher value", "procedure,_shortened": "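Test agents were screened against the mec2-1 yeast strain, with defined DNA repair or cell cycle alteration. Growth was scored as inhibition against vehicle-only controls.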"}, "[6]": {"conditions": "at 5.0 µM (retest, dose inferred, filed as 0.5)"}, "[7]": {"conditions": "at 50.0 µM (retest, dose inferred, filed as 5.0)"}}, "note": "This is part of a sample that, as a whole, favours compounds with a hit. Of some 79,000 tested, about 15% had one in any assay. Values without a mark were called inactive. The source made the active and inactive calls. Cut-off read from the data, not from the text of the source: active = growth inhibition above about 70%; inactive = the rest."}
{"smiles": "COc1cc(CNc2ccc(C(C)C)cc2)cc(OC)c1OC", "values": [{"measurement": "growth inhibition", "setting": "[1]; at 1.2 µM", "value": 21, "unit": "%"}, {"measurement": "growth inhibition", "setting": "[1]; at 3.7 µM", "value": 3, "unit": "%"}, {"measurement": "growth inhibition", "setting": "[1]; at 11.0 µM", "value": -17, "unit": "%"}, {"measurement": "growth inhibition", "setting": "[1]; at 33.0 µM", "value": 13, "unit": "%"}, {"measurement": "growth inhibition", "setting": "[1]; at 100.0 µM", "value": "78% (active)"}, {"measurement": "growth inhibition", "setting": "[2]; at 1.2 µM", "value": 1, "unit": "%"}, {"measurement": "growth inhibition", "setting": "[2]; at 3.7 µM", "value": 15, "unit": "%"}, {"measurement": "growth inhibition", "setting": "[2]; at 11.0 µM", "value": 7, "unit": "%"}, {"measurement": "growth inhibition", "setting": "[2]; at 33.0 µM", "value": -8, "unit": "%"}, {"measurement": "growth inhibition", "setting": "[2]; at 100.0 µM", "value": 56, "unit": "%"}, {"measurement": "growth inhibition", "setting": "[3]; at 1.2 µM", "value": -4, "unit": "%"}, {"measurement": "growth inhibition", "setting": "[3]; at 3.7 µM", "value": -6, "unit": "%"}, {"measurement": "growth inhibition", "setting": "[3]; at 11.0 µM", "value": 5, "unit": "%"}, {"measurement": "growth inhibition", "setting": "[3]; at 33.0 µM", "value": 26, "unit": "%"}, {"measurement": "growth inhibition", "setting": "[3]; at 100.0 µM", "value": 28, "unit": "%"}, {"measurement": "growth inhibition", "setting": "[4]; at 1.2 µM", "value": 13, "unit": "%"}, {"measurement": "growth inhibition", "setting": "[4]; at 3.7 µM", "value": 0, "unit": "%"}, {"measurement": "growth inhibition", "setting": "[4]; [6]", "value": -1, "unit": "%"}, {"measurement": "growth inhibition", "setting": "[4]; at 11.0 µM", "value": -2, "unit": "%"}, {"measurement": "growth inhibition", "setting": "[4]; at 33.0 µM", "value": -19, "unit": "%"}, {"measurement": "growth inhibition", "setting": "[4]; [7]", "value": -3, "unit": "%"}, {"measurement": "growth inhibition", "setting": "[4]; at 50.0 µM", "value": 32.5, "unit": "%"}, {"measurement": "growth inhibition", "setting": "[4]; at 100.0 µM", "value": "73% (active)"}, {"measurement": "growth inhibition", "setting": "[5]; at 1.2 µM", "value": 8, "unit": "%"}, {"measurement": "growth inhibition", "setting": "[5]; at 3.7 µM", "value": -8, "unit": "%"}, {"measurement": "growth inhibition", "setting": "[5]; [6]", "value": -42, "unit": "%"}, {"measurement": "growth inhibition", "setting": "[5]; at 11.0 µM", "value": -4, "unit": "%"}, {"measurement": "growth inhibition", "setting": "[5]; at 33.0 µM", "value": -25, "unit": "%"}, {"measurement": "growth inhibition", "setting": "[5]; [7]", "value": 1, "unit": "%"}, {"measurement": "growth inhibition", "setting": "[5]; at 50.0 µM", "value": 25.4, "unit": "%"}]}
